Results filed as inconclusive are left out. Calls of active or inactive are those of the source. Unless noted, calls come from the whole dose curve; as a rule, active = well fitted curve in the direction sought with a large enough effect in the repeat runs; inconclusive = weak or mixed curves; inactive = no such curve, though single readings can be large; an effect the other way counts as inactive or inconclusive.
Assays:
[1] = qHTS assay to identify small molecule antagonists of the glucocorticoid receptor (GR) signaling pathway - cell viability counter screen (AID 720693); note: nearly all actives have a fitted effect of over 55% in size
[2] = qHTS assay to identify small molecule antagonists of the androgen receptor (AR) signaling pathway - cell viability counter screen (AID 743033; note: nearly all actives have a fitted effect of over 45% in size)
[3] = qHTS assay to identify small molecule antagonists of the androgen receptor (AR) signaling pathway using the MDA cell line - cell viability counter screen (AID 743041; note: nearly all actives have a fitted effect of over 45% in size)
In short: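 qHTS viability read-out; MDA-kb2 AR-luc; R1881-stimulated; 16 h exposure at 37C, 0% CO2; CellTiter-Fluor, 30 min; fluorescence intensity.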

[4] = qHTS assay for identifying genotoxic compounds that show differential cytotoxicity against isogenic chicken DT40 cell lines with known DNA damage response pathways - wild type cell line (AID 743012); note: potency is the fitted concentration of half-maximal effect; nearly all actives have a fitted effect of over 60% in size
In short: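 Viability by ATP luminescence (CellTiter-Glo, 30 min RT) after 40 h compound treatment at 37 C/5% CO2, using 300 parental DNA repair-proficient DT40 cells per well.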

[5] = qHTS assay for identifying genotoxic compounds that show differential cytotoxicity against isogenic chicken DT40 cell lines with known DNA damage response pathways - Rev3 mutant cell line (AID 743014); note: potency is the fitted concentration of half-maximal effect; nearly all actives have a fitted effect of over 55% in size
[6] = qHTS assay for identifying genotoxic compounds that show differential cytotoxicity against isogenic chicken DT40 cell lines with known DNA damage response pathways - Rad54/Ku70 mutant cell line (AID 743015); note: nearly all actives have a fitted effect of over 60% in size; note: potency is the fitted concentration of half-maximal effect
[7] = target: Androgen receptor (Homo sapiens) (UniProt P10275); assay: qHTS assay to identify small molecule agonists of the androgen receptor (AR) signaling pathway using the MDA cell line (AID 743040; note: nearly all actives have a fitted effect of over 20% in size; note: potency is the fitted concentration of half-maximal effect)
In short: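 Agonist activity is measured as luciferase luminescence in human MDA-kb2 cells whose MMTV reporter responds to both AR and GR. Compounds in DMSO incubate 16 h at 37C, 0% CO2, and ONE-Glo is read after 30 min.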

[8] = target: Androgen receptor (Homo sapiens) (UniProt P10275); assay: qHTS assay to identify small molecule antagonists of the androgen receptor (AR) signaling pathway using the MDA cell line (AID 743042; note: nearly all actives have a fitted effect of over 55% in size)
In short: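 MDA-kb2 cells (human breast carcinoma, stably carrying an MMTV-luciferase reporter responsive to AR and GR) were plated at 3,000 cells/well and preincubated 5 hr at 37C, then given compound plus R1881 agonist for 16 h. ONE-Glo luminescence was read.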

[9] = target: Androgen receptor (Homo sapiens) (UniProt P10275); assay: qHTS assay to identify small molecule antagonists of the androgen receptor (AR) signaling pathway (AID 743035; active = well fitted inhibition curve with a large enough effect in the signal ratio in the repeat runs, not every such curve was filed as active; the % refers to the signal ratio; note: potency is the fitted concentration of half-maximal effect)
In short: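 Antagonist mode: AR-bla HEK293 cells co-treated with test compounds and agonist R1881 for 16 h at 37C, 5% CO2. Beta-lactamase activity read as FRET fluorescence after 2 h room-temperature substrate loading.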

Measured: Potency

Sequence of Androgen receptor (Homo sapiens) (P10275 whole entry, looked up): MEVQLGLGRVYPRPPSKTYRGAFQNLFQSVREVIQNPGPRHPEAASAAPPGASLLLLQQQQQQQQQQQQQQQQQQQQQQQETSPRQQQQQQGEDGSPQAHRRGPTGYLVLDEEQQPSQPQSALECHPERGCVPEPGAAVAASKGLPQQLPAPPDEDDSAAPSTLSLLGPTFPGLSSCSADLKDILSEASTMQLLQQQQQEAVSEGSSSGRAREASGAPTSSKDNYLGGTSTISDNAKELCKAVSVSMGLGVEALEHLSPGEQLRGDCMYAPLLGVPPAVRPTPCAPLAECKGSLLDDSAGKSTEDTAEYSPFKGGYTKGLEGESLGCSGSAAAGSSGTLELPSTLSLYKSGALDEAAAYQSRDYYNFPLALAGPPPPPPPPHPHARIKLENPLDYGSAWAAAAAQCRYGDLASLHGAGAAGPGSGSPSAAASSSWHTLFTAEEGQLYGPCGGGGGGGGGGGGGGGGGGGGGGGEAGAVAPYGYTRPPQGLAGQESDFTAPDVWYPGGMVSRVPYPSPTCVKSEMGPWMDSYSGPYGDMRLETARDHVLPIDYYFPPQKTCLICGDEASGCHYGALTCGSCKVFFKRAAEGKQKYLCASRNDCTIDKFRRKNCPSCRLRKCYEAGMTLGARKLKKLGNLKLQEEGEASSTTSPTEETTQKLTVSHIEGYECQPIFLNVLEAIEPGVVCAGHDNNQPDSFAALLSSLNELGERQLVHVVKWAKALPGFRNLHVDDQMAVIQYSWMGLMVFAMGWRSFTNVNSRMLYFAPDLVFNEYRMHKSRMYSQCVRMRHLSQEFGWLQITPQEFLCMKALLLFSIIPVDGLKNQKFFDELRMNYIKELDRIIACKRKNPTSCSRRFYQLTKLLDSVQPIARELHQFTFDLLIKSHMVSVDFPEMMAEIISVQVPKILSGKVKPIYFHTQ

CC(C)c1nc(N(C)S(C)(=O)=O)nc(-c2ccc(F)cc2)c1/C=C/C(O)CC(O)CC(=O)O (stereo not given)
inactive: [1] | [2] | [3]

C=CCNC1=C2C[C@@H](C)C[C@H](OC)[C@H](O)[C@@H](C)/C=C(\C)[C@H](OC(N)=O)[C@@H](OC)/C=C\C=C(/C)C(=O)NC(=CC1=O)C2=O
active: [4] 335 nM | [5] 473 nM | [6] 376 nM

NC(=O)OC[C@@H]1[C@H](NC(=O)/C(=N\OCC(=O)O)c2csc(N)n2)C(=O)N1S(=O)(=O)O
inactive: [1] | [6] | [2] | [3]

CCC[C@@H]1C[C@@H](C(=O)N[C@@H]([C@H]2O[C@H](SC)[C@H](O)[C@@H](O)[C@H]2O)[C@H](C)Cl)N(C)C1
inactive: [1] | [2] | [3]

COc1cc(C)c(/C=C/C(C)=C/C=C/C(C)=C/C(=O)O)c(C)c1C
inactive: [1] | [2] | [7] | [3] | [8]

O=C(O)[C@H](CC(=O)N1C[C@H]2CCCC[C@H]2C1)Cc1ccccc1
inactive: [1] | [6] | [2] | [3]

NCCC[C@H](N)C(=O)O
inactive: [1] | [2] | [3]

C#C[C@]1(O)CC[C@H]2[C@@H]3CCC4=C(CCC(=O)C4)[C@H]3CC[C@@]21C
inactive: [1] | [2] | [3]

C=C[C@]1(C)C[C@@H](OC(=O)CO)[C@]2(C)[C@H](C)CC[C@]3(CCC(=O)[C@H]32)[C@@H](C)[C@@H]1O
inactive: [1] | [2] | [3]

O=C(CCCCCCCCCCCCC1CCCC1)Nc1ccc(S(=O)(=O)c2ccc(NC(=O)CCCCCCCCCCCCC3CCCC3)cc2)cc1
inactive: [1] | [6] | [2] | [3]

O=C(CCCN1CCC(n2c(=S)[nH]c3ccccc32)CC1)c1ccc(F)cc1
active: [4] 11900 nM | [5] 18800 nM | [6] 16800 nM

CC(O)[C@H]1CC[C@H]2[C@@H]3CC[C@@H]4C[C@@H](O)CC[C@]4(C)[C@H]3CC[C@]12C (stereo not given in full)
inactive: [1] | [2] | [3]

Cc1cc(Nc2ccccc2C(=O)O)ccc1Cl
inactive: [1] | [2] | [7] | [3] | [8]

CCOC(=O)c1cc(-c2ccccc2)nc2ccc(C)cc12
inactive: [1] | [2] | [9] | [7] | [3] | [8]

CCCCC(C)(O)C/C=C/[C@H]1[C@H](O)CC(=O)[C@@H]1CCCCCCC(=O)OC (stereo not given in full)
inactive: [1] | [2] | [3]
active: [6] 1190 nM

CC(C)(CO)[C@@H](O)C(=O)NCCC(=O)NCCSSCCNC(=O)CCNC(=O)[C@H](O)C(C)(C)CO
inactive: [1] | [3]

CN1C(=O)CN2CCc3ccccc3C2c2cc(Cl)ccc21 (stereo not given)
inactive: [1] | [6] | [2] | [3]

COc1ccc(-c2noc(CC(=O)O)c2-c2ccc(OC)cc2)cc1
inactive: [1] | [6] | [2] | [3] | [8]

O=C(OCc1ccccc1)c1cccnc1
inactive: [1] | [3]
active: [6] 6680 nM

CC(C)[C@@H](C)/C=C/[C@@H](C)[C@H]1CC[C@H]2/C(=C/C=C3\C[C@@H](O)CC[C@@H]3C)CCC[C@]12C
inactive: [1] | [2] | [3]

C=C1CC2C3CCC4=CC(=O)C=C[C@]4(C)[C@@]3(F)[C@@H](O)C[C@]2(C)[C@@]1(O)C(=O)COC(C)=O (stereo not given in full)
inactive: [1] | [6] | [2] | [3]

CC(C)CN(C[C@@H](O)[C@H](Cc1ccccc1)NC(=O)O[C@@H]1CCOC1)S(=O)(=O)c1ccc(N)cc1
active: [9] 26800 nM
inactive: [1] | [2] | [7] | [3] | [8]

CCN(CC)CCOC(=O)c1cccnc1
inactive: [1] | [6] | [2] | [3]

CC1(C)[C@@H]2CC[C@@]1(C)[C@H](OC(=O)CSC#N)C2
inactive: [1] | [6] | [2] | [3]

CCC(=O)Oc1ccc2c(c1)CC[C@@H]1[C@@H]2CC[C@]2(C)[C@@H](OC(=O)CC)CC[C@@H]12
active: [7] 1190 nM
inactive: [1] | [3]

CC(Oc1ccccc1)C(=O)N[C@@H]1C(=O)N2[C@@H]1SC(C)(C)[C@@H]2C(=O)O (stereo not given in full)
inactive: [1] | [6] | [3]

c1ccc2cc(C3=NCCN3)ccc2c1
active: [6] 18800 nM
inactive: [1] | [2] | [3]

COC(=O)[C@H]1[C@H]2C[C@@H]3c4[nH]c5cc(OC)ccc5c4CCN3C[C@H]2C[C@@H](OC(=O)/C=C/c2cc(OC)c(OC)c(OC)c2)[C@@H]1OC
inactive: [1] | [2] | [7] | [3] | [8]

COc1ccc2c(c1)OC(C)(C)C(c1ccccc1)C2c1ccc(OCCN2CCCC2)cc1 (stereo not given)
active: [4] 3760 nM | [5] 5310 nM | [6] 5960 nM

C[C@@H]1CCC2[C@@H](C)[C@@H](O)O[C@@H]3O[C@@]4(C)CC[C@@H]1[C@@]23OO4 (stereo not given in full)
active: [4] 119 nM | [5] 133 nM | [6] 47.3 nM

COCC(=O)Nc1cc(Sc2ccccc2)ccc1N=C(NC(=O)OC)NC(=O)OC
inactive: [1] | [2] | [3]

CC(=O)OCC(=O)[C@@]1(O)[C@H](C)C[C@H]2[C@@H]3C[C@H](F)C4=CC(=O)C=C[C@]4(C)[C@H]3[C@@H](O)C[C@@]21C
active: [7] 29.8 nM
inactive: [1] | [2] | [3] | [8]

Source: PubChem BioAssay (Tox21)
